{"source": "PubChem BioAssay", "note": "Activity calls are given as the source filed them.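 Rule for the calls: active = RAM network inhibition above 8.4% in each of two replicates, 3 SD over the compound average; inconclusive = above 8.4% inhibition in only one replicate; inactive = 8.4% inhibition or less in each replicate.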", "data": [{"assay": "RAM signaling pathway blockade in yeast – S. cerevisiae, Pdr1DBD-CYC8 efflux-inhibited sensitized strain, primary screen (AID 1298);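 note: 0% = DMSO untreated cells without growth and 100% = 10 µM 1-NA-PP1 full growth; higher means more yeast growth rescued from 5-FOA killing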", "conditions": "S. cerevisiae cbk1-as DSE1-URA3 strain, 5-FOA growth OD615, 2 d; at 50 µM; active compounds read high", "values": [{"smiles": "CCOC(=O)Cn1c(=O)oc2cc(S(=O)(=O)NCc3ccccn3)ccc21", "RAM network inhibition": "3.14% (inactive)"}, {"smiles": "CCOC(=O)C1C(C)N=C2SCC(=O)N2C1c1cccc(Br)c1", "note": "(stereo unspecified)", "RAM network inhibition": "3.99% (inactive)"}, {"smiles": "CN1CCN(c2cc3c(c4c2[nH]c2ccccc24)C(=O)CC(C)(C)C3)CC1", "RAM network inhibition": "0.78% (inactive)"}, {"smiles": "Cc1cc(/C=N/n2cnnc2)c(C)n1-c1ccc(C(=O)O)cc1", "RAM network inhibition": "2.56% (inactive)"}, {"smiles": "O=C(CSc1cn(Cc2ccccc2)c2ccccc12)Nc1nccs1", "RAM network inhibition": "0.83% (inactive)"}, {"smiles": "CCOC(=O)CN1Cc2cccc(C(=O)O)c2C1=O", "RAM network inhibition": "1.31% (inactive)"}, {"smiles": "CCOC(=O)C1CCCN(C(=O)c2ccc(CNc3c(N4CCC(C)CC4)c(=O)c3=O)cc2)C1", "note": "(stereo unspecified)", "RAM network inhibition": "4.84% (inactive)"}, {"smiles": "O=C1C(Cl)=C(N2CCCCCC2)C(=O)N1c1ccccc1", "RAM network inhibition": "3.09% (inactive)"}, {"smiles": "O=C(Nc1c(C(=O)O)oc2ccc(Br)cc12)c1ccccc1", "RAM network inhibition": "-2.35% (inactive)"}, {"smiles": "CC1(C)CC(=O)C2(CC3=C(CC(C)(C)CC3=O)O2)C(=O)C1", "RAM network inhibition": "1.77% (inactive)"}, {"smiles": "CCCn1nc(NC(=O)CC(C)C)c2cc3ccccc3nc21", "RAM network inhibition": "3.01% (inactive)"}, {"smiles": "Cc1ccc(C2=[N+]([O-])C3(CCCCC/C3=N\\O)N(O)C2(C)C)o1", "note": "(stereo unspecified)", "RAM network inhibition": "1.01% (inactive)"}, {"smiles": "COc1ccc(-c2nc(CS(=O)CC(=O)NCC3CCCO3)c(C)o2)cc1", "note": "(stereo unspecified)", "RAM network inhibition": "4.03% (inactive)"}, {"smiles": "CN(C(=O)c1ccc2c(c1)OCO2)C1(C(=O)NC2CCCCC2)CCCCC1", "RAM network inhibition": "0.21% (inactive)"}, {"smiles": "CCn1c(=O)cc(OCC(=O)N2CCc3ccccc32)c2ccccc21", "RAM network inhibition": "3.25% (inactive)"}, {"smiles": "Cn1c(=O)[nH]c(=O)c2[nH]c(CN3CCN(Cc4ccccc4)CC3)nc21", "RAM network inhibition": "1.09% (inactive)"}]}]}
